NR0B1 inh – inhibits human nuclear receptor DAX1; inhibition, % at 6.75 µM; P51843; HEK293 Gal4-DAX1 luciferase reporter, luminescence; actives 0.99% (n = 340,000);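 active means inhibition above the mean over all tested compounds plus 3 SD, cut at about 4.2% in these data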;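 further: 0% = DAX1-transfected cells with DMSO and 100% = empty-vector control cells with DMSO; inhibition shows as a rise in luminescence from relieved DAX1 repression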
HSP90 inh – blocks HSP90-mediated luciferase refolding in reticulocyte lysate. Rabbit reticulocyte lysate, luciferase refolding luminescence, 3 h. inhibition, % at 5.6 µM. actives 0.91% (n = 290,000). AID 1789;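 active means inhibition above the screen-wide mean plus 3 SD, computed separately per campaign, cut at about 16% in these data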;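 further: 0% = DMSO wells and 100% = 60 µM geldanamycin wells; inhibitors lower the luminescence because luciferase stays unfolded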
AHR act – activates the human aryl hydrocarbon receptor. P35869. AHR-responsive luciferase reporter cells, luminescence. activation, % at 5 µM. actives 2.5% (n = 320,000). AID 2796; in the data active means activation above about 47%;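 further: 0% = vehicle wells and 100% = reference agonist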
Target sequence (P35869 whole entry, looked up): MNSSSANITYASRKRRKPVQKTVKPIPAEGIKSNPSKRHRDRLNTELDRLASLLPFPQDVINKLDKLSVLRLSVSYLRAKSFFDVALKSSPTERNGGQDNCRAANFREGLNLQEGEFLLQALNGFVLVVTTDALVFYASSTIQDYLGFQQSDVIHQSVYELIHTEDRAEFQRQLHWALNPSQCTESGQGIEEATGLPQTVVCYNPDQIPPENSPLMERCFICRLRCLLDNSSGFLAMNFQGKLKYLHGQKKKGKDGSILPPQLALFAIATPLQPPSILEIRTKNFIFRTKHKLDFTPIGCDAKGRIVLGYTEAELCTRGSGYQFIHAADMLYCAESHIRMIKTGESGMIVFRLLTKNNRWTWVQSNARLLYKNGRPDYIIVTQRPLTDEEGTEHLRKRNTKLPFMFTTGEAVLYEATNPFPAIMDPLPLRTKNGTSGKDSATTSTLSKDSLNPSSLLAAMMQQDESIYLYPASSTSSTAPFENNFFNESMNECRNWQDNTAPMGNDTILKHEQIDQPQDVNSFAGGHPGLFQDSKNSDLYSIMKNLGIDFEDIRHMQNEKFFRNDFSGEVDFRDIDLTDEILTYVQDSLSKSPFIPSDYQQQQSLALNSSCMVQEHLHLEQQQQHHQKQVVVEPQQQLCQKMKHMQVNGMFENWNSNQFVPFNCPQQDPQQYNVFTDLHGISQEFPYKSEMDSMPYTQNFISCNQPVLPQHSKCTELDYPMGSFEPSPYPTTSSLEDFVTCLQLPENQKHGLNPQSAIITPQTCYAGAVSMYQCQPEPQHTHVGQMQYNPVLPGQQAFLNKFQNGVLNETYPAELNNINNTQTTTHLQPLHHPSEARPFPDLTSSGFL
GAA850 FXN act – activators of GAA850 frataxin (FXN) promoter; actives 0.56% (n = 360,000); activation, % at 6 µM; HEK293 lucGAA850 FXN promoter luciferase reporter, 24 h; percent of 10 µM SAHA response;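 active means activation above the average of all compounds screened plus 3 SD, cutoff fixed separately per campaign, cut at about 7.5% in these data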;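 further: 0% = DMSO wells and 100% = 10 µM SAHA wells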
HSF1 activator – increases HSF-1 driven luciferase reporter signal. activation, % at 9 µM. NIH3T3-HGL HSF-1 luciferase reporter, MG132, 8 h; 100% = twice DMSO control signal. actives 1.7% (n = 300,000);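 active means mean replicate activation of at least 50% with a set share of replicates each reaching 50%; inconclusive means only one of those two conditions met; inactive means mean below 50% and too few replicates reaching it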;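 further: 0% = median of the neutral control wells and 100% = twice that signal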
HSF1 inhib – HSF1 inhibition | NIH3T3-HGL HSE-luciferase, MG132-induced, luminescence 8 h; hits give low values | activity change, negative = inhibition, % at 7.5 µM (by protocol) | actives 0.77% (n = 300,000) | AID 2098;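 active means more than half of replicate wells show activity change below -50%, luminescence cut by over half; inconclusive means some wells, but at most half, below -50%; inactive means no replicate well below -50%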;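 further: luciferase reports HSF-1 transcriptional activity via heat shock element; 0% = median of DMSO wells and -100% = zero luminescence signal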
* = called active by the depositor; u = inconclusive; x = not tested or not shown. The list is not random: actives were taken first. Their share in the collection is about 5.9%.

SMILES | NR0B1 inh | HSP90 inh | AHR act | GAA850 FXN act | HSF1 activator | HSF1 inhib
CC1(C)CC(CCN)(Cc2ccccc2Cl)CCO1 (stereo unspecified) | 0.3 | -4.2 | 1.6 | -0.4 | 59.6* | 15.4
Cc1nc2ccc3nc(NC(=O)C4COc5ccccc5O4)sc3c2s1 (stereo unspecified) | -0.3 | 1.2 | 5.4 | -0.4 | 7.6 | 19.9
CSc1ccc(C2c3[nH]c4ccccc4c3CCN2C(=O)c2cc(C)n(C)n2)cc1 (stereo unspecified) | x | 0.1 | 48.6* | x | 53.3* | 37.3
COC(=O)C(CCC(=O)CN1C(=O)c2ccccc2C1=O)N1C(=O)c2ccccc2C1=O (stereo unspecified) | 0.0 | x | x | 2.4 | x | x
Oc1ccc2ccccc2c1N=Nc1ccccc1F | 0.6 | 10.9 | 50.1* | 2.6 | 21.2 | 11.7
CCOc1cc(CNc2ccc3c(c2)OCCO3)cc(Br)c1OCC | -2.0 | 16.3* | 2.5 | -12.9 | -84.8 | -82.0*
CCOC(=O)C1CCN(c2c(Nc3ccc4c(c3)OCCO4)c(=O)c2=O)CC1 | -0.9 | 11.7 | 3.4 | -1.1 | -57.6 | -53.6*
COc1ccc(-n2nc3c(c2NC(=O)COc2ccccc2)CS(=O)C3)cc1 (stereo unspecified) | -0.3 | -3.6 | 5.1 | 1.8 | -1.8 | -3.6
Cc1ccc(NC(=O)c2sc3nc(CCl)[nH]c(=O)c3c2C)c(C)c1 | -0.6 | 1.4 | x | -0.5 | x | x
Cc1nc(-c2ccc(S(=O)(=O)Nc3cc(S(=O)(=O)N(C)C)ccc3C)s2)cs1 | -0.3 | 0.1 | -2.1 | 1.6 | -9.7 | -4.4
Cc1noc(/C=C/N(C)C)c1S(=O)(=O)N1CCN(c2ccc(F)cc2)CC1 | 0.7 | -3.3 | -1.5 | 2.3 | -69.1 | -61.8*
CCCCNS(=O)(=O)c1cccc(NC(=O)[C@@H]2O[C@H](CO)[C@@H](O)[C@H]2O)c1 | x | x | x | -1.6 | x | x
CC1=C/C(=N\NC(=O)c2cccs2)CC(C)(C)C1 | -0.1 | -2.0 | 7.7 | 3.4 | 62.2* | 53.7
COc1ccc(N2CC(C(=O)NCCC3=CCCCC3)CC2=O)c(OC)c1 (stereo unspecified) | 0.1 | x | 1.4 | -2.0 | 3.3 | -4.2
COc1ccc(NC(=S)N2CCC(c3nc4ccccc4[nH]3)CC2)c(OC)c1 | 0.3 | -1.0 | 1.0 | -0.2 | 11.4 | -6.9
Cc1cc(N/N=C/c2ccccc2O)nc(N2CCOCC2)n1 | -1.5 | 0.6 | 7.3 | 0.4 | 27.7 | 7.4
Cc1cc(C)n(-c2nc3ccccc3nc2N2CCN(C(=O)c3ccc(F)cc3)CC2)n1 | -2.4 | 4.3 | 0.3 | 0.9 | 62.2* | 30.8
CC(=O)Nc1cccc(-c2ccnc3c2CC(C)(C(=O)Nc2ccc(Cl)cc2)O3)c1 (stereo unspecified) | x | x | x | -5.7 | x | x
C/C(=N\NC(=O)c1sccc1-n1cccc1)c1cccs1 | 2.1 | -4.4 | 78.1* | 1.8 | 27.5 | 23.2
Cc1ccc(NC(=O)CCC(=O)NNC(=O)c2ccccc2)c(C)c1 | 0.5 | -1.8 | 0.0 | 1.0 | 11.2 | -6.5
Cc1ccc(N(CC(=O)NCCc2ccc(F)cc2)S(=O)(=O)c2ccc(Cl)c([N+](=O)[O-])c2)c(C)c1 | 0.1 | 5.5 | -1.9 | -0.7 | 89.4* | 84.9
O=C(N/N=C/c1cccnc1)c1cccc(NC(=O)c2cccc(Br)c2)c1 | -1.8 | -1.9 | 76.4* | -2.0 | 34.6 | 18.6
COc1ccc(Nc2nc(N)c([N+](=O)[O-])c(NCc3ccccc3)n2)cc1 | 0.1 | 12.7 | 17.1 | 5.7 | -5.7 | 4.5
Cn1nc(C(=O)Nc2cc(Cl)ccc2N2CCCC2)c2ccccc2c1=O | 0.9 | x | 63.7* | 2.5 | x | x
Cc1cnc(NC(=O)C2(C)CCN2C(=O)C(C)C)s1 (stereo unspecified) | x | x | x | 0.0 | x | x
SMILES | NR0B1 inh | HSP90 inh | AHR act | GAA850 FXN act | HSF1 activator | HSF1 inhib
CC(C)CC(=O)N1CCN(Cc2ccccc2[N+](=O)[O-])CC1 | x | -3.2 | -1.6 | 1.0 | -1.0 | -14.5
CCCCN1C(=O)C(=O)N(CC(=O)Nc2ccc(OC(F)(F)F)cc2)C1=O | 0.8 | x | 1.3 | 1.0 | x | x
CCOC(=O)O[C@]1(C(=O)OCCl)CC[C@H]2[C@@H]3CCC4=CC(=O)C=C[C@]4(C)[C@H]3[C@@H](O)C[C@@]21C | x | x | 6.3 | x | -48.7 | -37.9
O=C(Cn1nnc(-c2cccs2)n1)N1CCOCC1 | 3.2 | 1.4 | 0.3 | 2.6 | 1.5 | -15.6
CCOC(=O)c1cc(CC)sc1/N=C/C1=C(O)CCCC1=O | 1.6 | -11.7 | 2.6 | -0.3 | -67.0 | -54.1*
CCOC(=O)c1sc(N)nc1-c1ccccc1 | -1.1 | 1.4 | 4.9 | 0.4 | -41.0 | -26.0
COc1ccc(-c2csc(C(C)(O)c3cccc(F)c3)n2)cn1 (stereo unspecified) | x | x | x | -1.2 | x | x
N#Cc1sc(NCc2ccccn2)nc1Cl | -0.5 | -2.3 | 4.8 | 1.2 | 9.1 | -3.8
CCc1cccc(NS(=O)(=O)c2ccc3c(c2)NC(=O)C(C)S3)c1 (stereo unspecified) | -0.8 | 5.7 | -0.4 | -1.8 | 77.0* | 34.8
CN(C)/C=N/C1=C(C#N)C(c2ccc(Br)cc2)c2ccc3ccccc3c2O1 (stereo unspecified) | 1.4 | 16.8* | 20.3 | 1.7 | 3.7 | 9.3
Cc1ncsc1CCSc1n[nH]c(=O)n1-c1ccccc1 | 0.6 | 3.3 | -3.1 | -2.3 | 12.9 | 3.0
Cc1nn(-c2ccccc2)c(C)c1NC(=O)COC(=O)C1CC(=O)N(CCc2ccccc2)C1 (stereo unspecified) | 1.4 | x | 5.8 | 0.9 | 2.7 | 12.9
COc1cc(/C=C(\C#N)C(=O)Nc2cccc(C(=O)O)c2)ccc1OCc1ccc(F)cc1 | 0.6 | 1.1 | 6.3 | 1.4 | 77.4* | 50.9
O=C1C=CC(=O)N1c1ccc(-c2nc3ccccc3o2)cc1 | 1.2 | x | x | 6.5 | x | x
CCn1c(-c2cc(-c3ccccc3)sc2N)n[nH]c1=S | x | -3.0 | 72.8* | 2.1 | 64.3* | 28.9
Cc1cc(C)nc(/N=C2\NC(=O)CC(C(=O)O)N2c2ccc(Oc3ccccc3)cc2)n1 (stereo unspecified) | 0.8 | -0.1 | -3.4 | 0.6 | -3.2 | 5.2
CN(C)c1ccc(CNC(=O)c2ccc(CNc3c(N4CCCCC4)c(=O)c3=O)cc2)cc1 | 0.2 | -1.9 | 0.2 | 0.6 | 60.5* | 29.6
CC1CCCC(C)N1C(=O)COC(=O)c1ccco1 (stereo unspecified) | 0.7 | x | -2.2 | 1.4 | x | x
Oc1ccccc1-c1csc(-c2ccccc2)n1 | 4.9* | -4.5 | 69.1* | 3.4 | 78.9* | 56.1
COc1cc(C2C(C#N)=C(N)N(N(C)C)C3=C2C(=O)CC(C)(C)C3)ccc1O (stereo unspecified) | 1.5 | -2.9 | 0.2 | -0.1 | -80.5 | -75.8*
CCOC(=O)c1ccc(-n2ccnc2)c(NC(=O)c2ccc(Cl)cc2)c1 | -1.4 | -3.5 | 53.4* | 1.0 | 17.2 | 6.3
O=C(Nc1ccccc1)c1cnc2n(c1=O)CCS2 | 0.4 | -2.0 | 54.2* | 3.2 | 16.9 | 7.5
O=C(O)COc1ccccc1/C=N/NC(=O)c1cc2ccccc2cc1O | -0.3 | -2.2 | 58.1* | 2.5 | 3.7 | -5.2
COc1ccc([C@@H]2[C@@H]3C(=O)N(C(C)(C)C)C(=O)[C@@H]3[C@]3(C)C(=O)N(c4cccc(Cl)c4)C(=O)N23)cc1 | -0.6 | x | 2.3 | 3.5 | 3.1 | 9.4
Cc1ccccc1CN1CCN(C(=O)c2ccc(F)cc2)CC1 | 0.1 | 1.6 | x | -0.6 | -70.3 | -62.8*
CCCCCCCC(=O)O | 4.7* | x | -0.7 | -3.7 | x | x
CC(C)NC(=O)C1(C)CCN1C(=O)c1c(F)cccc1F (stereo unspecified) | x | x | x | 2.0 | x | x
CSc1ccc(CN(C)Cc2cc(=O)oc3c(C)c(C)ccc23)cc1 | 0.1 | 0.3 | -0.2 | 1.2 | -75.0 | -69.1*
